# This is a sample that favours compounds with a hit; in the whole collection about 1.1% have one here.
# LAP4-GFP MLPCN: alters LAP4-GFP fluorescence in TOR pathway yeast screen. actives 0.34% (n = 320,000). GFP response vs DMSO, % at 10 µM. S. cerevisiae LAP4-GFP multiplex, flow cytometry GFP, 3 h; median GFP as percent of DMSO wells;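 active = GFP response vs DMSO above a set limit, about the screen mean plus 3 SD, cut at about 150% in these data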
# CIT2 TOR yeast: alters CIT2-GFP fluorescence in TOR pathway yeast screen. S. cerevisiae CIT2-GFP strain, flow cytometry, 3 h; 100 means same as DMSO wells. actives 0.065% (n = 320,000). AID 2029. GFP response vs DMSO, % at 10 µM;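 active = GFP response relative to DMSO above a set limit, near the screen mean plus 3 SD, cut at about 150% in these data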;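 note: ratio of well median GFP fluorescence to mean of DMSO wells on the plate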
# RPL19A TOR yeast: modulators of TOR pathway RPL19A-GFP in S. cerevisiae; S. cerevisiae RPL19A-GFP strain, flow cytometry, 3 h; active compounds read low; percent response vs DMSO, % at 10 µM; actives 0.3% (n = 330,000); AID 2025;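 active = percent response vs DMSO below 50%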;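 note: median channel GFP fluorescence of the barcoded RPL19A-GFP strain; lower means less RPL19A-GFP as with rapamycin TOR inhibition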
# MEP2-GFP yeast: modulators of TOR pathway MEP2-GFP in S. cerevisiae. S. cerevisiae MEP2-GFP strain, flow cytometry GFP, 3 h; 100% = DMSO control level. GFP response vs DMSO, % at 10 µM. actives 0.51% (n = 330,000);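 active = GFP response versus DMSO above a set limit, roughly screen mean plus 3 SD, cut at about 180% in these data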;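 note: median GFP fluorescence of the barcode-gated MEP2-GFP cells per well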
# AGP1 TOR yeast: modulators of TOR pathway AGP1-GFP in S. cerevisiae | S. cerevisiae AGP1-GFP multiplex flow cytometry, 3 h; GFP as percent of DMSO wells | actives 0.02% (n = 320,000) | GFP response vs DMSO, % at 10 µM;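 active = GFP response relative to DMSO above a set limit, near screen average plus 3 SD, cut at about 150% in these data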;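 note: median GFP channel fluorescence of the gated AGP1 strain per well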
# VLA-4 inh: inhibition in a human VLA-4 binding assay; inhibition, % (about 7 µM as worked out from the volumes in the protocol); AID 2557; actives 0.2% (n = 330,000); P13612; VLA-4 expressing cells, ligand binding flow cytometry; in the data active = inhibition above about 50%
# Target sequence (P13612 whole entry, looked up): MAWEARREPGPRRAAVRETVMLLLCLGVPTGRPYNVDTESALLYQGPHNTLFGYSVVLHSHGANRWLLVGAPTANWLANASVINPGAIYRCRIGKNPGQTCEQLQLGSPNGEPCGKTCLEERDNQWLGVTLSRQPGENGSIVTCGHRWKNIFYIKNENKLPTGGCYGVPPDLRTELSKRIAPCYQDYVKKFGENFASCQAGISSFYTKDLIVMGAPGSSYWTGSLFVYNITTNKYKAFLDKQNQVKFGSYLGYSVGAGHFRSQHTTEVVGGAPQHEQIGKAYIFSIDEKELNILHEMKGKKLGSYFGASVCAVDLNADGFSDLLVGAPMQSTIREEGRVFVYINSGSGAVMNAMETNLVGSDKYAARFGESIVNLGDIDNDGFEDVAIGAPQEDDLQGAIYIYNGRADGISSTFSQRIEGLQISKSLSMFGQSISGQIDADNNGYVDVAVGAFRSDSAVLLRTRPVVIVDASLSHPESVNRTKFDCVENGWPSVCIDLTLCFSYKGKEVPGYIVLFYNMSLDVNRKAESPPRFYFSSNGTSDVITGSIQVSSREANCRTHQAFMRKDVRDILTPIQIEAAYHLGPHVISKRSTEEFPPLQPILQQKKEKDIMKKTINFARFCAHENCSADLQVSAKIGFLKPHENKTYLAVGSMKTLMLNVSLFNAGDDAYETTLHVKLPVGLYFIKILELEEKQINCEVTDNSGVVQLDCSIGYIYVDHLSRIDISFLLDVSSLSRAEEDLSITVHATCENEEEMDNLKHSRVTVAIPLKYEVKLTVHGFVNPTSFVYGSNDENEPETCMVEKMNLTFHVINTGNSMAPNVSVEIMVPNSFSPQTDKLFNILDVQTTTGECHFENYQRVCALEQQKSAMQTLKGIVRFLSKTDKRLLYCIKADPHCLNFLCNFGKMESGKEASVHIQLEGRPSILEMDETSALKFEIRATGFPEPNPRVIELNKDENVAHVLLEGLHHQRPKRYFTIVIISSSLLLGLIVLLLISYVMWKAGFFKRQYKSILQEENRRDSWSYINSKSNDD
# LAP4-GFP pick2: yeast LAP4-GFP modulation, second cherry pick; shares compounds with LAP4-GFP MLPCN; S. cerevisiae LAP4-GFP strain, flow cytometry GFP, 3 h; GFP response vs DMSO, % at 10 µM; actives 20% (n = 590);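 active = GFP signal as percent of the solvent control above about 150%, meaning raised reporter expression, limit read from the data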
# MEP2-GFP pick2: second confirmation of modulators of TOR reporter MEP2-GFP in yeast. shares compounds with LAP4-GFP MLPCN. GFP response vs DMSO, % at 10 µM. AID 2622. S. cerevisiae MEP2-GFP strain, flow cytometry GFP, 3 h. actives 10% (n = 590);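 active = GFP signal above 150% of the solvent control wells, that is a rise of more than half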;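 note: median channel GFP fluorescence of all gated yeast cells per well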
# RPL19A GFP CP2: reconfirmed modulator of RPL19A-GFP TOR reporter in yeast. S. cerevisiae RPL19A-GFP strain, flow cytometry GFP, 3 h; active compounds read low; 100% means same as DMSO wells. AID 2623. shares compounds with LAP4-GFP MLPCN. GFP response vs DMSO, % at 10 µM. actives 3% (n = 590);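 active = under 65% GFP response relative to DMSO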;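 note: median GFP channel fluorescence per well over the all cells gate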
# CIT2 GFP CP2: second confirmation of modulators of TOR reporter CIT2-GFP in yeast. shares compounds with LAP4-GFP MLPCN. S. cerevisiae CIT2-GFP strain, flow cytometry GFP, 3 h; DMSO control wells read 100%. GFP response vs DMSO, % at 10 µM. actives 8% (n = 590);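 active = GFP response vs DMSO above about 150%, limit read from the data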;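 note: median green fluorescence per well over all gated yeast cells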
# AGP1 GFP CP2: yeast AGP1-GFP TOR reporter modulation, second cherry pick | shares compounds with LAP4-GFP MLPCN | S. cerevisiae AGP1-GFP strain, flow cytometry GFP, 3 h | percent response vs DMSO, % at 10 µM | AID 2643 | 590 tested, under 10 active;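 active = over 150 percent of DMSO response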;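 note: median GFP channel fluorescence over all cells without mother daughter split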
# Yeast autofluor: yeast s288c autofluorescence artifact, counter-screen; AID 2757; fluorescence change (kMESF span) at 33 µM; S. cerevisiae s288c, 520 nm autofluorescence, flow cytometry, 3 h; active compounds read high; zero means same as solvent-only cells; shares compounds with LAP4-GFP MLPCN; 610 tested, under 10 active;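 active = fluorescence span over the dose series, or activity score, above about 33, limit read from the data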
# s288c autofl DR: counter-screen for autofluorescence of TOR hits in yeast s288c; shares compounds with LAP4-GFP MLPCN; S. cerevisiae s288c parental, compound autofluorescence, flow cytometry, 3 h; fluorescence change (span) at 33 µM; 110 tested, under 10 active;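 active = fluorescence change span, or the activity score built from it, above 25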
# TORC1 bypass gr: compounds blocking wildtype yeast growth but not TORC1 bypass cells; shares compounds with LAP4-GFP MLPCN; S. cerevisiae BY4741 spot growth rating, 48-72 h; active compounds read low; growth rating (0-3) at 30 µM; 120 tested, under 10 active; AID 504456;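 active = growth rating at most 1 for wild type yeast while the TORC1 bypass strain still grows fully, rated 3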
# Numbers stand for hits; n = inactive; x = not tested or not shown.
SMILES,LAP4-GFP MLPCN,CIT2 TOR yeast,RPL19A TOR yeast,MEP2-GFP yeast,AGP1 TOR yeast,VLA-4 inh,LAP4-GFP pick2,MEP2-GFP pick2,RPL19A GFP CP2,CIT2 GFP CP2,AGP1 GFP CP2,Yeast autofluor,others
CCCNc1nc(C)cc(-c2cc(C(=O)Nc3ccccc3)on2)n1,n,n,n,n,n,n,n,n,n,n,n,x,
CCOC(=O)C1(Cc2ccccc2)CCCN(C(=O)c2ccc(-n3ccnc3)cc2)C1 (configuration not stated),n,n,n,n,n,n,x,x,x,x,x,x,
COc1ccc(N2C(=O)c3ccccc3C2=O)cc1,n,n,n,n,n,n,x,x,x,x,x,x,
O=C(COC(=O)Cn1[nH]c(=O)c2ccccc2c1=O)NNC(=O)c1ccccc1,n,n,n,n,n,n,x,x,x,x,x,x,
Cc1ccc(Cn2c(SCCN3CCCCC3)nc3c2c(=O)n(C)c(=O)n3C)cc1,n,n,n,n,n,n,x,x,x,x,x,x,
Cc1cc(/C=C2/SC(=S)N(c3cccc(Cl)c3)C2=O)c(C)n1-c1cccnc1,154,n,n,n,n,n,x,x,x,x,x,n,
CN(C)c1ccc(CNC(=O)c2cc(S(=O)(=O)N3CCOCC3)cn2C)cc1,n,n,n,n,n,n,x,x,x,x,x,x,
Cc1cc(C)c(NC(=O)CN(C)C(C)C(=O)N2CCc3ccccc32)c(C)c1 (configuration not stated),n,n,n,n,n,n,x,x,x,x,x,x,
COc1ccc(CCNC(=O)CN(c2ccccc2OC)S(=O)(=O)c2ccc(C)cc2)cc1,n,n,n,n,n,n,x,x,x,x,x,x,
Clc1cc(Cl)cc(Nc2cc(NC3CCCCC3)nc(NCc3ccccc3)n2)c1,x,x,x,x,x,x,x,x,x,x,x,x,s288c autofl DR=n;TORC1 bypass gr=n
O=c1c(-c2ccc(Cl)cc2)[n+]([O-])c2ccccc2n1O,165,n,n,n,n,n,x,x,x,x,x,n,
Cc1c(Cc2ccccc2)c(NCCN(C)C)n2c(nc3ccccc32)c1C#N,198,n,n,n,n,n,x,x,x,x,x,n,
O=C1CCCN2N=C(SCC(=O)N3CCCCC3)SC2=N1,n,n,n,n,n,n,n,n,n,n,n,x,
O=C(CN1CCN(c2ccccc2F)CC1)c1c[nH]c2ccccc12,159,n,n,n,n,n,n,n,n,n,n,x,
COc1ccccc1N1CCN(CC(=O)c2c[nH]c3ccccc23)CC1,n,n,n,n,n,n,x,x,x,x,x,x,
Cc1sc(/C=C2\C(=O)ON=C2c2ccccc2)cc1Br,n,n,n,n,n,n,n,n,n,n,n,n,
CC(CNC(=O)CN1C(=O)COc2ccc(S(=O)(=O)N3CCCCC3)cc21)c1ccccc1 (configuration not stated),n,n,n,n,n,n,x,x,x,x,x,x,
COc1cc(C(=O)OCC(=O)NCCC2=CCCCC2)ccc1OCC(C)C,n,n,n,n,n,n,x,x,x,x,x,x,
CN1CCN(C(=O)c2cc(COc3c(F)cccc3F)on2)CC1c1ccccc1 (configuration not stated),158,n,n,n,n,n,n,163,n,n,n,n,s288c autofl DR=n;TORC1 bypass gr=n
Cc1ccc(NC(=O)c2nc(S(=O)(=O)Cc3ccccc3)ncc2Cl)cc1,152,n,n,n,n,n,x,x,x,x,x,n,
O=C1c2cccc3cccc(c23)C(=O)N1OS(=O)(=O)c1ccc(Br)cc1,n,n,n,n,n,n,x,x,x,x,x,x,
O=C(Nc1ccccc1)ON=C1CCCC1,n,n,n,n,n,n,n,n,n,n,n,n,
CC1CCc2c(C(=O)NCc3ccccn3)csc2C1 (configuration not stated),n,n,n,n,n,n,x,x,x,x,x,x,
COc1cc(C(=O)OCC(=O)Nc2ccc(N3CCOCC3)cc2)ccc1OCC(C)C,n,n,n,n,n,n,x,x,x,x,x,x,
O=C(Nc1nc(-c2ccccn2)cs1)c1cc2ccccc2o1,155,n,n,n,n,n,x,x,x,x,x,n,s288c autofl DR=n;TORC1 bypass gr=n
SMILES,LAP4-GFP MLPCN,CIT2 TOR yeast,RPL19A TOR yeast,MEP2-GFP yeast,AGP1 TOR yeast,VLA-4 inh,LAP4-GFP pick2,MEP2-GFP pick2,RPL19A GFP CP2,CIT2 GFP CP2,AGP1 GFP CP2,Yeast autofluor,others
O=S(=O)(c1ccccc1)N1N=C(c2cccs2)CC1c1cccc(O)c1 (configuration not stated),n,157,n,n,n,n,n,n,n,n,n,x,
Cc1ccc2c(nc3s/c(=C\c4ccc(-c5ccccc5C(=O)O)o4)c(=O)n32)c1C,n,n,n,184,n,n,x,x,x,x,x,n,
Oc1c(C(Nc2cccc(C(F)(F)F)c2)c2ccncc2)ccc2cccnc12 (configuration not stated),170,n,n,n,n,n,x,x,x,x,x,n,
CCN(CC)CCCNC(=O)CCn1nc(-c2ccccc2)ccc1=O,n,n,n,n,n,n,x,x,x,x,x,x,
Cc1ccc2[nH]cc(C(=O)CN3CCN(c4ccccn4)CC3)c2c1,n,n,n,n,n,n,n,n,n,n,n,x,
CCN(CC)C(=O)Oc1ccnc2cc(Cl)ccc12,n,n,n,n,n,n,n,198,n,n,n,n,s288c autofl DR=n;TORC1 bypass gr=n
c1ccc(-c2cccc(-c3ccccn3)n2)nc1,319,n,n,n,n,n,x,x,x,x,x,n,s288c autofl DR=n;TORC1 bypass gr=n
CCOc1cccc(C(=O)NNC(=O)C2C3C=CC(C3)C2C(=O)O)c1 (configuration not stated),n,n,n,n,n,n,x,x,x,x,x,x,
CCN(C[C@H]1N[C@@](Cc2ccccc2)(C(=O)OC)[C@H]2C(=O)N(C)C(=O)[C@@H]12)C(=O)NC(C)C,n,n,n,n,n,n,x,x,x,x,x,x,
O=C(COc1ccc(F)cc1Cl)Nc1nc(-c2ccccn2)cs1,171,n,n,n,n,n,x,x,x,x,x,n,s288c autofl DR=n;TORC1 bypass gr=n
Cc1ccccc1/C=N/Nc1nc2ccccc2c(=O)n1O,n,n,n,n,n,n,x,x,x,x,x,x,

# Screening results deposited in PubChem by NMMLSC.
